Experiment [1] can be described thus: ACEA_AR_antagonist_AUC_viability: ACEA Biosciences xCELLigence Real-Time Cell Analysis on Androgen Receptor Antagonism for Viability (AID 2283776).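 Also: area under impedance growth curve at 80 h after dosing as viability; hits lower the growth signal relative to DMSO meaning cytotoxicity.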 The method, boiled down: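 22Rv1 human prostate cancer cells were seeded on electrode plates, monitored overnight, then exposed to eight 1:4 dilutions from 100 uM final. Impedance-based growth kinetics at 80 h gave an AUC viability endpoint normalized to DMSO.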

For experiment [2], the target named is AR (gene 367) (UniProt P10275). In words: ACEA_AR_antagonist_80hr: ACEA Biosciences xCELLigence Real-Time Cell Analysis on Androgen Receptor Antagonism for Proliferation (AID 2283787).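 Also: hits lower the impedance growth signal relative to DMSO.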 The method, boiled down: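 Using 22Rv1 cells held in assay medium, we dosed compounds (100 uM maximum final, 1:4 serial, eight points, 0.5% DMSO at top) and recorded cell-electrode impedance; the 80 hr timepoint was analyzed against DMSO.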

Experiment [3] deals with frog Estrogen Receptor (ESR1), gene 398734. In words: ATG_frER1_XSP1: Attagene TRANS-FACTORIAL Multi-Species (XSP1) HepG2 Assay for frog Estrogen Receptor (ESR1) (AID 2283777). The essentials: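 After transient transfection and 24 h compound treatment, total RNA from HepG2 cells was reverse-transcribed, amplified, FAM-labeled and resolved by capillary electrophoresis. Signal increases were fitted against DMSO controls.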

Experiment [4] has as its system zebrafish Estrogen Receptor (ESR2A), gene 317734. The experiment can be described thus: ATG_zfER2a_XSP1: Attagene TRANS-FACTORIAL Multi-Species (XSP1) HepG2 Assay for zebrafish Estrogen Receptor (ESR2A) (AID 2283778). The essentials:
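Gain-of-signal reporter transcription readout from GAL4-UAS units in transiently transfected HepG2 cells, 24 h exposure, 3 nM 6-alpha-fluorotestosterone co-present. Detection by RT-PCR with capillary electrophoresis fluorescence.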

For experiment [5], the target named is chicken Estrogen Receptor (ESR1), ESR1 (gene 396099) (UniProt P06212). The experiment can be described thus: ATG_chERa_XSP1: Attagene TRANS-FACTORIAL Multi-Species (XSP1) HepG2 Assay for chicken Estrogen Receptor (ESR1) (AID 2283779). The method, boiled down:
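Gain-of-signal reporter transcription, relative to DMSO, was scored in transiently transfected HepG2 cells after a 24 h dose. Fluorescence intensity of amplified, digested reporter cDNA fragments served as the endpoint.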

Experiment [6] has as its target Estrogen receptor (Homo sapiens) (UniProt P03372). In words: ATG_hERa_XSP1: Attagene TRANS-FACTORIAL Multi-Species (XSP1) HepG2 Assay for human Estrogen Receptor (ESR1) (AID 2283780). The method, boiled down: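 Reporter transcripts from multiplexed GAL4-UAS units driven by NR-Gal4 chimeras in transiently transfected HepG2 were measured by RT-PCR with capillary electrophoresis 24 h post-dose, with 3 nM 6-alpha-fluorotestosterone present; gain-of-signal relative to DMSO.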

Experiment [7] relates to turtle Estrogen Receptor (ESR1), gene 101933533. The experiment can be described thus: ATG_trERa_XSP1: Attagene TRANS-FACTORIAL Multi-Species (XSP1) HepG2 Assay for turtle Estrogen Receptor (ESR1) (AID 2283781). The method, boiled down:
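Cell-based chimeric NR-Gal4 transactivation; HepG2; 24 h dosing; mRNA reporter detected by RT-PCR and capillary electrophoresis fluorescence.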

Experiment [8] is described as follows: ATG_M_06_XSP1: Attagene TRANS-FACTORIAL Multi-Species (XSP1) HepG2 Assay for M06 Transcription Factor (Internal Marker) (AID 2283790). The method, boiled down:
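This background-control readout tracks M06 reporter mRNA, measured by RT-PCR and capillary electrophoresis. HepG2 cells transiently carrying the GAL4-UAS reporter panel were dosed for 24 h with 3 nM 6-alpha-fluorotestosterone added for partial AR stimulation; increases were scored relative to DMSO.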

A short description of experiment [9]: ATG_M_61_XSP1: Attagene TRANS-FACTORIAL Multi-Species (XSP1) HepG2 Assay for M61 Transcription Factor (Internal Marker) (AID 2283797). The method, boiled down: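 Background-control readout: reporter transcripts measured by RT-PCR and capillary electrophoresis 24 h after dosing transiently transfected HepG2 multi-reporter cells, with 3 nM 6-alpha-fluorotestosterone present. Fitted in the positive direction relative to DMSO.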

The nature of experiment [10]: ATG_M_32_XSP1: Attagene TRANS-FACTORIAL Multi-Species (XSP1) HepG2 Assay for M32 Transcription Factor (Internal Marker) (AID 2283799). The essentials: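 Reporter transcripts from the M32 internal-control unit measured by RT-PCR, FAM labelling, HpaI digestion and capillary electrophoresis after 24 h compound exposure of transfected HepG2, 3 nM 6-alpha-fluorotestosterone included; DMSO baseline, positive-direction fit.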

For experiment [11], the system named is zebrafish Peroxisome Proliferator-activated Receptor gamma (PPARg), gene 557037. The experiment can be described thus: ATG_zfPPARg_XSP1: Attagene TRANS-FACTORIAL Multi-Species (XSP1) HepG2 Assay for zebrafish Peroxisome Proliferator-activated Receptor gamma (PPARg) (AID 2283801). The method, boiled down: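 Trans-activation readout of chimeric zebrafish PPARg–GAL4 in transiently transfected human HepG2 cells, 24 h chemical exposure (medium includes 3 nM 6-alpha-fluorotestosterone). Reporter transcripts measured by RT-PCR and capillary electrophoresis, fitted as gain over DMSO.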

Experiment [12] has as its target Nuclear receptor subfamily 1 group I member 2 (Mus musculus) (UniProt O54915). In words: ATG_mPXR_XSP1: Attagene TRANS-FACTORIAL Multi-Species (XSP1) HepG2 Assay for mouse Pregnane X Receptor (PXR) (AID 2283803). The essentials:
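Transiently transfected HepG2 cells expressing a receptor-Gal4 chimera drive a GAL4-UAS reporter; 3 nM 6-alpha-fluorotestosterone included. Reporter mRNA read 24 h post-dose by RT-PCR and capillary electrophoresis; gain of signal relative to DMSO.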

For experiment [13], the target named is frog Thyroid hormone Receptor alpha (TRa), thra-a (gene 397942) (UniProt P15204). The experiment can be described thus: ATG_frTRa_XSP1: Attagene TRANS-FACTORIAL Multi-Species (XSP1) HepG2 Assay for frog Thyroid hormone Receptor alpha (TRa) (AID 2283804). The essentials: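 Reporter transcript induction, measured by RT-PCR with 6-FAM labelling and capillary electrophoresis, 24 hr after dosing transiently transfected HepG2 cells expressing a frog TRa-GAL4 fusion; medium contained 3 nM 6-alpha-fluorotestosterone; increase over DMSO scored.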

For experiment [14], the target named is AR (gene 367) (UniProt P10275). The experiment can be described thus: ACEA_AR_agonist_80hr: ACEA Biosciences xCELLigence Real-Time Cell Analysis on Androgen Receptor Agonism for Proliferation (AID 2283783).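 Also: hits increase impedance growth signal above DMSO baseline.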 The method, boiled down:
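Real-time cell-growth kinetics were recorded by electrode impedance in 22Rv1 cells exposed to test chemicals up to 100 uM final; the 80 h timepoint served as the readout, fitted upward relative to DMSO controls, in biological duplicate.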

In experiment [15] the target is Estrogen receptor beta (Homo sapiens) (UniProt Q92731). The experiment can be described thus: ATG_hERb_XSP1: Attagene TRANS-FACTORIAL Multi-Species (XSP1) HepG2 Assay for human Estrogen Receptor (ESR2) (AID 2283788). The method, boiled down: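 Multiplexed trans-activation in transfected HepG2: ERβ-Gal4 reporter transcripts after 24 h treatment, detected by RT-PCR plus capillary electrophoresis.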

Experiment [16] is described as follows: ACEA_ER_AUC_viability: ACEA Biosciences xCELLigence Real-Time Cell Analysis on Estrogen Receptor Agonism for Viability (AID 2283782).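 Also: hit means loss of impedance signal meaning reduced cell growth or viability.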 The method, boiled down:
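Continuous-exposure impedance cell analysis uses T-47D cells in charcoal-stripped serum, eight 1:4 dilutions topping at 100 uM final, biological duplicate. Area under the growth curve at 80 h is fitted against DMSO baseline.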

Inconclusive results are not listed. Activity calls are given as the source filed them. The calls were made as follows: active = hit-call score of the fitted dose curve at least 0.9, where 1 is the maximum; inconclusive = response in the unintended direction; inactive = score below 0.9.

AR (gene 367), sequence (P10275 whole entry, looked up): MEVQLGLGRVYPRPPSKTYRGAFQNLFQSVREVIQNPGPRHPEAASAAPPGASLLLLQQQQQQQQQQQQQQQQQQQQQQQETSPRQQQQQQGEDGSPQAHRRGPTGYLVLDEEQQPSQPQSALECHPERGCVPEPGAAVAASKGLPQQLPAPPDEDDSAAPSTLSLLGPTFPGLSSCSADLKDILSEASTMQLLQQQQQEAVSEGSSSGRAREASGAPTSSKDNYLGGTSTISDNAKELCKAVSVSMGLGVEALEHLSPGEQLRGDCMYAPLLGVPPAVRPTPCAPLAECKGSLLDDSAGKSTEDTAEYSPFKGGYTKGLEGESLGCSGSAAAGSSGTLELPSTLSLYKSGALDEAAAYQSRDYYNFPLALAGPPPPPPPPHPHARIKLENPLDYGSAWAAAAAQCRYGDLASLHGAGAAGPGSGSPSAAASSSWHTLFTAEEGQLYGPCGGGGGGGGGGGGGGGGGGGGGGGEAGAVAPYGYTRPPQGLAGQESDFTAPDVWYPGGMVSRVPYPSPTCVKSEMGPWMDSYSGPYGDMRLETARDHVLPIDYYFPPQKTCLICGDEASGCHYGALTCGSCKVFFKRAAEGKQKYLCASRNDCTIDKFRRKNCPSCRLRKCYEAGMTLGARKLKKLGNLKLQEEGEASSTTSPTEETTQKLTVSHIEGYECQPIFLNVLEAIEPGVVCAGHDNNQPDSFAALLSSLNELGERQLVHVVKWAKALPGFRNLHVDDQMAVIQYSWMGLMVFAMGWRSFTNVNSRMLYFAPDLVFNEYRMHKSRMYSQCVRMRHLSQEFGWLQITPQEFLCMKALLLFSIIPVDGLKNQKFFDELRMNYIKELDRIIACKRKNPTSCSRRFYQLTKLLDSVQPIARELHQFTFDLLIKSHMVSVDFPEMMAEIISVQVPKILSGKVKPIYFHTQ
chicken Estrogen Receptor (ESR1), ESR1 (gene 396099), sequence (P06212 whole entry, looked up, the tested form may be a part): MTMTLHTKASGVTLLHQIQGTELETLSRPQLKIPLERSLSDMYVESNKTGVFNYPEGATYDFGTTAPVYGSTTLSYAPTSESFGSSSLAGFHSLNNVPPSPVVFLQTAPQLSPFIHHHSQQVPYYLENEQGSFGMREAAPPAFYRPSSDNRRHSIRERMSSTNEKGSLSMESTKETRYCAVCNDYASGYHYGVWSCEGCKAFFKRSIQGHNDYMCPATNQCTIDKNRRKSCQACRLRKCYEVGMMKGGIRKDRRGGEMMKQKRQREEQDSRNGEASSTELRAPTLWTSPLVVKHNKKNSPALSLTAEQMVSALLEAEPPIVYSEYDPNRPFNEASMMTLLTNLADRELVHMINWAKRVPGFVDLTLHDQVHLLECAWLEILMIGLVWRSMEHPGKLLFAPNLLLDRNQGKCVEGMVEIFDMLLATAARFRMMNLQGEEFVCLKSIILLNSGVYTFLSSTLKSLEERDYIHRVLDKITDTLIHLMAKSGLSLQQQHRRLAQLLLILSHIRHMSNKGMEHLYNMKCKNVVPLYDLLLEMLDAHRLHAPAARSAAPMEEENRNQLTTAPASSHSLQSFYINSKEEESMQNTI
Nuclear receptor subfamily 1 group I member 2 (Mus musculus), sequence (O54915 whole entry, looked up, the tested form may be a part): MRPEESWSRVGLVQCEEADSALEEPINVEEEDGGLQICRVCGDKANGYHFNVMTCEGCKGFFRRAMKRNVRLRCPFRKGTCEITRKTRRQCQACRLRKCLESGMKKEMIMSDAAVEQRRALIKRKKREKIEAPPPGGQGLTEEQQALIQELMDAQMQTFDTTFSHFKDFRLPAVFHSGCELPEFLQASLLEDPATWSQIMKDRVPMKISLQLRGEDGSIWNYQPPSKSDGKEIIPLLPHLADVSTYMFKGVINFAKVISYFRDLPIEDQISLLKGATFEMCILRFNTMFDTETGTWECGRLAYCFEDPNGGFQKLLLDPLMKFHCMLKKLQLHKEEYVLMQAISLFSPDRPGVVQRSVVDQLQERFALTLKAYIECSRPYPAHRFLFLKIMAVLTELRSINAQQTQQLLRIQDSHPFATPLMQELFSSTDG
Estrogen receptor (Homo sapiens), sequence (P03372 whole entry, looked up, the tested form may be a part): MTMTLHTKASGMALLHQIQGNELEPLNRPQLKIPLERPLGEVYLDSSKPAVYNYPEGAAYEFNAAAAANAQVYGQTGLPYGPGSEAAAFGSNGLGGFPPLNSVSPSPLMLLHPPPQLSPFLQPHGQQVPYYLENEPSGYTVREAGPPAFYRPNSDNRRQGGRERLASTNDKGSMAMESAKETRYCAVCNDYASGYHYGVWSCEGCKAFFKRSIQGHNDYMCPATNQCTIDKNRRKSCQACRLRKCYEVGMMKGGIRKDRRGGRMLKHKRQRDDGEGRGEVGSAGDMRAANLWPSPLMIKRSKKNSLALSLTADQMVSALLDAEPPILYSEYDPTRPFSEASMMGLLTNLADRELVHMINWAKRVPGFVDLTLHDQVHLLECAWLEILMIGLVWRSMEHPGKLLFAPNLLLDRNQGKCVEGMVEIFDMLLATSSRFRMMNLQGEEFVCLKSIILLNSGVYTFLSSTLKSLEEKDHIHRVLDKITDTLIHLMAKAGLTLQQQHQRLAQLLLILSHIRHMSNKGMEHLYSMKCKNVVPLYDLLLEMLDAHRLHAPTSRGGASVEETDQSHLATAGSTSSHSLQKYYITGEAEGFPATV
Estrogen receptor beta (Homo sapiens), sequence (Q92731 whole entry, looked up, the tested form may be a part): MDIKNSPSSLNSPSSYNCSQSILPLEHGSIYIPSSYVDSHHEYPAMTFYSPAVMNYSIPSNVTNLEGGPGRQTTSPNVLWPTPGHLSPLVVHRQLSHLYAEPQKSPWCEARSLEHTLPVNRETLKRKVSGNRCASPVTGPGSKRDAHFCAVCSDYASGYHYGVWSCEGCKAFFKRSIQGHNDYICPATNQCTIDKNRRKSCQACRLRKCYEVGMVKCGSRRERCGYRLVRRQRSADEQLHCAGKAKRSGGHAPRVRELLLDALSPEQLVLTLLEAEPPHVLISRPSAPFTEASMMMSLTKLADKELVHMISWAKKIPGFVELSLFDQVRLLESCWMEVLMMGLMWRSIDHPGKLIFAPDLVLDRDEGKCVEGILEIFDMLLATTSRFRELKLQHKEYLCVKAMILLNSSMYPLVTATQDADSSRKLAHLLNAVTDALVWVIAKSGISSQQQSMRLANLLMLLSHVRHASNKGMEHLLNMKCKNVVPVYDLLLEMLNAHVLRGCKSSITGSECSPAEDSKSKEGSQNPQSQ
frog Thyroid hormone Receptor alpha (TRa), thra-a (gene 397942), sequence (P15204 whole entry, looked up, the tested form may be a part): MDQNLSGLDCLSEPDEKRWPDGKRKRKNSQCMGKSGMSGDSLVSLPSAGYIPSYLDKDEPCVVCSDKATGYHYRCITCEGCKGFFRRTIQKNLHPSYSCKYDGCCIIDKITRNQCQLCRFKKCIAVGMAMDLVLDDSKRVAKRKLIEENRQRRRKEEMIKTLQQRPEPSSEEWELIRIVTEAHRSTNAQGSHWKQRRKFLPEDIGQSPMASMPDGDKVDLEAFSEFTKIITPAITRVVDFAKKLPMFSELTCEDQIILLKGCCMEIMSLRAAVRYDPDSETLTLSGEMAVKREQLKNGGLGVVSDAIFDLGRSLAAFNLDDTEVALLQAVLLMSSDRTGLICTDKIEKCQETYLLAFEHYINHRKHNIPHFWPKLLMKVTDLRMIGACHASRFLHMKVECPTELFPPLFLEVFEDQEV

The term AC50 denotes the concentration giving half of the maximal activity seen. `Cc1cc(CCN2CCN(c3nsc4ccccc34)CC2)cc2c1NC(=O)CC2(C)C`: the AC50 in experiment [1] was 21.4 µM (active); in [2] it was 18.7 µM (active).
On to `CCC(C)(C)C1CCC(O)CC1` (centres undefined), for which the compound was called inactive in experiment [1], in [3], in [4], in experiment [5], in experiment [8] and in [9]. Besides, the outcome in [10], in [11], in [12] and in experiment [13] was inactive. Further, the AC50 in [6] and in experiment [7] was 10 µM (active) throughout.
On to `N#C[C@@H]1CC(F)(F)CN1C(=O)CNC1CC2CCC(C1)N2c1ncccn1` (some centres undefined), for which the call in experiment [1], in experiment [14] and in [2] was inactive.
Take `Cc1oc(-c2ccccc2)nc1CCOc1ccc(C[C@H](Nc2ccccc2C(=O)c2ccccc2)C(=O)O)cc1`: the AC50 was 14.4 µM (active) in experiment [1] and 8.01 µM (active) in [2]. The result in experiment [3], in [5], in experiment [7], in [15], in experiment [8] and in experiment [9] was inactive. Also, the compound was called inactive in experiment [10].
`ClC1=C(Cl)C(Cl)(Cl)C(Cl)=C1Cl`: the AC50 in experiment [1] is 68 µM (active); in [16], 71.2 µM (active).
As for `Oc1cc2ccccc2c2ccccc12`, the results for the AC50 in [1] and in [2] were 10.7 µM (active) and 8.26 µM (active), respectively. The result in experiment [14] was inactive.
In the case of `Cc1cc(C)c(O)c(C)c1`, the result in [1] was inactive.
As for `Nc1cccc2c(N)cccc12`, the AC50 was 0.115 µM (active) in [14] and 77.8 µM (active) in [2].
Regarding `CC(C)(C)CC(C)(C)c1ccc(O)c(-n2nc3ccccc3n2)c1`, in [1], the AC50 was 82.8 µM (active).
As for `CC(=O)CC(C)(C)O`, the compound was called inactive in experiment [1] and in experiment [2].
As to `CCC(=C(c1ccc(O)cc1)c1ccc(OCCN(C)C)cc1)c1ccccc1`, the AC50 in experiment [1] was 5.79 µM (active); in [2], 7.6 µM (active).
Turning to `CCCCCCCCCCCCc1ccccc1S(=O)(=O)O`, the compound was classed as inactive in experiment [1] and in experiment [14]. Besides, the AC50 in [2] was 72.9 µM (active).
Take `O=[N+]([O-])c1ccc(O)cc1`: in experiment [1], the compound was classed as inactive.
Take `O=C1OC2(c3ccccc31)c1cc(Br)c(O)c(Br)c1Oc1c2cc(Br)c(O)c1Br`: the compound was called inactive in experiment [16].
`O=C(/C=C/c1ccc(O)cc1)CC(=O)/C=C/c1ccc(O)cc1`: the figures for the AC50 in [1] and in [2] were 28.4 µM (active) and 29.9 µM (active), respectively. In experiment [14], the result was inactive.
Regarding `CCCOC(=O)c1ccc(O)cc1`, the call in experiment [1] was inactive.
The same measure, in the same setting: as for `CCCCC(CC)COC(=O)CCCCC(=O)OCC(CC)CCCC` (centres undefined), the entry is “inactive”.

For the origin of these results see PubChem BioAssay (EPA / NIEHS).
